# Sampled rows, rich in hits. Any-hit rate of the full collection: about 19%.
# TDP1 cell CPT = growth inhibition of DT40 Tdp1-/-;hTDP1 cells with camptothecin (screen for TDP1 inhibitors) | chicken DT40 Tdp1-/-;hTDP1 cells + 20 nM CPT, ATP luminescence, 48 h | hit rate 12% among 420,000 | AID 686979 | Potency, µM (highest dose often 46.2 µM), inactives show at the highest dose activity change, negative = growth inhibition, most hits filed as inhibitors; note: nearly all actives have a fitted effect of over 55% in size
#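 Cell growth measured by CellTiter-Glo luminescence after a minimum 48 h, 37 C compound exposure with 20 nM CPT in Tdp1-knockout DT40 cells stably expressing hTDP1, seeded 400/well; qHTS titration format.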
# TDP1 inh = blocks human tyrosyl-DNA phosphodiesterase 1; Q9NUW8; recombinant TDP1, AlphaScreen DNA substrate cleavage; Potency, µM (titrated, usually from 130 µM), without a hit: top-dose activity change, negative = inhibition, usual class: inhibitors; hit rate 0.28% among 350,000; note: nearly all actives have a fitted effect of over 40% in size
# Target sequence (Q9NUW8 whole entry, looked up): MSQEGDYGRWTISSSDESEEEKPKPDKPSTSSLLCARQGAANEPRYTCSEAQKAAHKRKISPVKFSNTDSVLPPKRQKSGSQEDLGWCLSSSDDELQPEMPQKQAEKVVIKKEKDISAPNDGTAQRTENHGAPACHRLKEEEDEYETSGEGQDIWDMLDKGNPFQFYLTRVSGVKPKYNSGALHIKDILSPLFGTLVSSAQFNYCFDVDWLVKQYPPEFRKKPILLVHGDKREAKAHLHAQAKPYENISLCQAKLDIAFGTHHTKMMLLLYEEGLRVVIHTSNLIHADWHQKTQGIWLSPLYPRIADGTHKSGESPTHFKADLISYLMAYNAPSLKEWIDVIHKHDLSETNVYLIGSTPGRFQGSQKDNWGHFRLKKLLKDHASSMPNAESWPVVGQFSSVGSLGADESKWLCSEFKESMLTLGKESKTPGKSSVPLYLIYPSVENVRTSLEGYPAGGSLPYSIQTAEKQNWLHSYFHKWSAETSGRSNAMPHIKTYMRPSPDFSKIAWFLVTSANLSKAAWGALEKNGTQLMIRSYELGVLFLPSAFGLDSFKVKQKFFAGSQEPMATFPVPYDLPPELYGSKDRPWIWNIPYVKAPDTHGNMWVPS
#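 Compounds were preincubated with Tdp1 (1 nM final) for 15 min at room temperature before substrate (15 nM final) started a 5 min reaction; beads (10 ug/ml final) were then added for 10 min before AlphaScreen detection.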
# TDP1 cell noCPT = qHTS for Inhibitors of human tyrosyl-DNA phosphodiesterase 1 (TDP1): qHTS in cells in absence of CPT. Potency, µM (top dose mostly 46.2 µM), without a hit: at the highest dose activity change, negative = growth inhibition, usual class: inhibitors. DT40 Tdp1-/- hTDP1 cells, no CPT, ATP luminescence, 48 h. hit rate 15% among 420,000; note: nearly all actives have a fitted effect of over 55% in size
#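 Readout: luminescence from CellTiter-Glo after 30 min in the dark at RT. Cells: DT40 Tdp1-/- with stable hTDP1, 400/well. Exposure: compounds alone, ≥48 hr, 37 °C.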
# Gal4-VP16 FLuc = inhibits Gal4-VP16 luciferase reporter, ROR gamma counter-screen | Drosophila S2 Gal4-VP16 UAS-luciferase, luminescence, 20 h | Potency, µM (top dose mostly 53.6 µM), for the others: top-dose activity, negative = inhibition, most hits filed as inhibitors | hit rate 3.5% among 310,000 | AID 2546;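 note: Gal4-VP16 expression switched on by copper sulfate through the metallothionein promoter; nearly all actives have a fitted effect of over 50% in size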
# RORgamma inh = ROR gamma (mouse) transcription inhibition. hit rate 5.4% among 310,000. Drosophila S2 Gal4-RORgamma UAS-luciferase reporter, 20 h. AID 2551. P51450. Potency, µM (top dose mostly 53.6 µM), without a hit: at the top dose activity change, negative = inhibition, usual class: inhibitors; note: nearly all actives have a fitted effect of over 60% in size
#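 Drosophila S2 cells stably expressing Gal4-DBD/mouse RORγ fusion under metallothionein promoter plus UAS-luciferase; compound 1 h, then 700 uM CuSO4 induction for 20 h at ambient temperature; inhibition read as reduced luminescence.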
# * marks the source's active call; other numbers are inactive results; u = inconclusive; x = no result given; [ ] = remark or other dose. Calls come from the whole dose curve; as a rule, active = well fitted curve in the direction sought with a large enough effect; inconclusive = small, poorly fitted or top-dose-only effect, or another doubt; inactive = no such curve, though single readings can be large; an effect the other way counts as inactive or inconclusive. % is set by controls: 0 for no effect and ±100 for the full control effect; potency is the fitted concentration of half-maximal effect.
SMILES,TDP1 cell CPT,TDP1 inh,TDP1 cell noCPT,Gal4-VP16 FLuc,RORgamma inh
O=C(c1ccc(F)cc1)C1CCN(Cc2ccccc2F)CC1,8%,x,u,x,x
Cc1ccc(S(=O)(=O)N2CCCC(C(=O)N(Cc3cccs3)C3CC3)C2)cc1 (configuration not stated),13µM*,2%,13µM*,1%,u
Cc1ccccc1COc1ccc(/C=N/NC(=O)c2nnn(-c3nonc3N)c2CN2CCC(C)CC2)cc1,10µM*,2%,3.3µM*,-4%,10%
CCOc1ccc(NC(=O)C(=O)NCc2ccco2)cc1,1%,0%[12.3 µM],-2%,x,x
Fc1cc(Br)ccc1NC(=S)Nc1ccccc1,-8%,-1%,u,u,u
Cc1ccc2cccc(OCC(=O)N3CC(C)CC(C)C3)c2n1 (configuration not stated),3%,5%,-29%,6%,-32%
O=C(CS(=O)(=O)c1ccccc1)Nc1nc(-c2ccccc2)cs1,u,6%,u,11%,u
Cc1ccc(-c2nnc(Nc3cccc(Cl)c3)c3ccccc23)cc1S(=O)(=O)N1CCCCC1,u,-1%[12.3 µM],-22%,x,x
Cc1cc(S(=O)(=O)N(Cc2ccccc2F)C2CC2)ccc1-n1cnnn1,u,0%,u,-19%,16%
COc1ccc(-c2cc(C(=O)Nc3ccc(C(N)=O)cc3)c3ccccc3n2)cc1OC,u,5%,5.8µM*,-12%,-11%
CCOC(=O)c1sc2c(c1C)C(c1cccs1)C1=C(CCCC1=O)N2 (configuration not stated),u,-2%,16µM*,-1%,39%
N#CCCN(C(=O)COC(=O)c1ccc2ccccc2n1)c1ccccc1,9%,-3%[56.1 µM],21%,x,x
CCOC(=O)C1=C[C@@H](CC)N(S(=O)(=O)c2ccc(C)cc2)[C@H]1c1cccs1,15µM*,x,16µM*,x,x
CCOc1ccc(-c2noc(CSc3nnc(Cc4ccccc4)n3-c3ccc(F)cc3)n2)cc1,u,9%,u,x,x
O=C(c1ccccc1)c1ccc(OCCOCCN2CCN(Cc3ccccc3)CC2)cc1,23µM*,-5%,21µM*,1%,-5%
COc1ccccc1N1CCN(C(=O)c2cccs2)CC1,-20%,x,-4%,-3%,0%
Cc1ccc(Oc2nnc(-c3cccs3)c3ccccc23)cc1,u,2%,18µM*,-4%,14%
Cc1ccccc1NCC(=O)N/N=C/C(Br)=C/c1ccccc1,5.2µM*,-7%,13µM*,u,u
CCOC(=O)COc1ccc(Br)cc1/C=C/c1[nH]c(=O)[nH]c(=O)c1[N+](=O)[O-],-3%,-5%,u,1%,-4%
CC(C)c1ccc(OCc2cc(=O)n3c4c(sc3n2)CCCC4)cc1,2%,-1%,-4%,x,x
CCOc1ccc(N=Nc2c(=O)[nH]n3c(C)cc(C)nc23)cc1,-23%,3%,-27%,-6%,u
CCOc1ccccc1C1CC(=O)NC2=C1C(=O)CCC2 (configuration not stated),u,7%,16µM*,3%,18%
CCn1nnnc1SCC(=O)NC1Cc2ccccc2C1,-1%,x,-9%,-1%,8%
CN1CCN(C(=O)C2Cc3c(-c4cccc(F)c4)ccnc3O2)CC1 (configuration not stated),-18%,x,-9%,x,x
COc1ccc(C/C(C)=N/NC(=S)Nc2ccc(C)c(C)c2)cc1,16µM*,3%,16µM*,10µM*,u
SMILES,TDP1 cell CPT,TDP1 inh,TDP1 cell noCPT,Gal4-VP16 FLuc,RORgamma inh
COc1cccc2cc(C(=O)NCc3ccccc3)c(=N)oc12,21µM*,3%,u,-2%,-15%
O=C(NC1CCS(=O)(=O)C1)c1ccccc1Cl (configuration not stated),11%,2%,8%,x,x
CCN(CCn1cccn1)Cc1cn[nH]c1-c1ccc(-c2ccccc2)cc1,u,6%,23µM*,-2%,6%
N#C/C(=C(/O)COc1ccc(Cl)cc1)c1nc2ccccc2s1,u,4%,9.2µM*,-3%,-18%
CCCCOc1ccccc1C1CC(=O)NC2=C1C(=O)CCC2 (configuration not stated),1.6µM*,3%,1.6µM*,-5%,-2%
COc1cccc(Cn2c(=O)c(-c3ccc(Cl)cc3)nc3cnc(N4CCNCC4)nc32)c1,5.8µM*,x,5.8µM*,u,u
COc1ccc(Cn2c(=O)n(Cc3ccco3)c(=O)c3oc4ccccc4c32)cc1,u,5%,23µM*,x,x
C[C@H](O)[C@@H]1CN2CCc3c([nH]c4ccc(-c5ccc6c(c5)OCO6)cc34)[C@@H]2C[C@@H]1N(C)C(=O)NC1CCCCC1,-5%,x,u,x,x
O=C(Nc1ccc(Cl)cc1)C1CCN(S(=O)(=O)c2ccc(Br)s2)CC1,u,-5%,23µM*,x,x
CNC(=O)c1cc2c(s1)CCCCCC2,-23%,1%,-5%,0%,-17%
N/C(Cc1ccc(Cl)cc1Cl)=N\OC(=O)c1cccs1,-21%,6%,-6%,u,13µM*
CCN(CC)CCn1c2c(c(SCC(=O)Nc3nc(C)cs3)nc1=O)CCC2,6%,-6%[0.505 µM],7%,x,x
O=C(N/N=C/c1ccccn1)c1ccccc1,u,0%,18µM*,-12%,16%
Cc1onc(-c2ccccc2)c1C(=O)Nc1sc2c(c1C#N)CCC2,29µM*,-2%,u,0%,17%
Oc1c(C(c2ccccc2)N2CCN(Cc3ccccc3)CC2)sc2nc(-c3ccco3)nn12 (configuration not stated),u,5%,u,x,x
CCC(C(=O)NCCc1ccc(Cl)cc1)n1nc(C)c2c(C)n(-c3ccccc3)nc2c1=O (configuration not stated),u,0%,u,x,x
CCc1ccc(NC(=O)Cn2c(=O)n(-c3ccc(OC)cc3)c(=O)c3ccc(C(=O)NCc4ccc(C)cc4)cc32)cc1,10µM*,-2%,7.3µM*,x,x
C/C(=N\Nc1nc2ccc(Cl)cc2o1)c1ccccc1,8%,2%,u,u,2.5µM*
Cc1ccc(C(=O)/C=C/NCc2ccc(F)cc2)cc1,-16%,5%,-35%,-13%,16%
CC(C)Cc1nnc(NS(=O)(=O)c2ccc([N+](=O)[O-])cc2)s1,-10%,x,-11%,2%,23%
Cc1cccc(NC(=O)C2CCC(CNS(=O)(=O)c3ccc(Br)s3)CC2)c1 (configuration not stated),26µM*,2%,16µM*,x,x
COc1ccc(Br)c(C(=O)Nc2nc3ccccc3[nH]2)c1,-25%,x,5.2µM*,5%,-44%
O=C(NC(=S)Nc1ccccc1)c1cc(-c2ccccc2)nc2ccccc12,29µM*,-7%,u,4.5µM*,0.28µM*

# Screening results from PubChem BioAssay.
